Source: PubChem
CtBP-E1A blk = inhibitors of CtBP/E1A interaction; AlphaScreen GST-E1A/His-CtBP binding, 1536-well; hits give low values; activity change, % (no concentration beside the values); 0.49% of 340,000 active
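In 5 uL wells, 23 nL compound meets equimolar GST-E1A and His-CtBP (5X stock 125 nM each) for 2 h, 37 °C. Beads (5X, 50 ug/mL) then 1 h, 37 °C, dark.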
KCNH2 3.1 inh = KCNH2 3.1 (human) potassium channel inhibition; U2OS KCNH2 3.1, thallium flux FluxOr; hits give low values; activity change, % (tested at about 1.8 µM); 0.95% of 340,000 active;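 active = maximum activity change below -70%; inconclusive = maximum activity change from -70% to -50%; inactive = maximum activity change above -50%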;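 note: thallium influx rate constant from kinetic fluorescence after stimulation buffer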
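U2OS cells transduced with KCNH2 3.1 mutant virus (1.77 x 10^8 /mL, 4 h), plated overnight at 37 C, loaded 45 min with FluxOr dye plus Red40 quencher. Thallium flux rate constant from kinetic reads after stimulation buffer, normalised to controls.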
KCNH2 WT inh = blocks the wildtype human KCNH2 potassium channel | U2OS, BacMam KCNH2, thallium flux FluxOr; hits give low values | activity change, % at 1.84 µM | 0.37% of 340,000 active | AID 720551;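 active = maximum activity change below -70%; inconclusive = maximum activity change between -70% and -50%; inactive = maximum activity change above -50%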
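U2OS cells were transduced with wild-type KCNH2 virus (2.03 x 10^8 / mL) for 4 h at room temperature, then cultured overnight at 37 C. Thallium flux was read with FluxOr dye. Rate constants were normalized to DMSO controls.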
Six1-Eya2 inh = blocks human Six1 binding to Eya2; AID 651725; Q15475+O00167; 0.56% of 360,000 active; AlphaScreen GST-Six1/His-Eya2 binding, biochemical; hits give low values; activity change, % (test concentration not listed)
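Homogeneous AlphaScreen proximity assay pairing GST-Six1 with His-tagged Eya2 (added as 5X mix: 250 nM and 500 nM) in 50 mM Tris pH 8.0, 300 mM NaCl, 1 mM TCEP. Glutathione donor and nickel acceptor beads; 1 h, 37 °C, dark.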
KDM4E inh = inhibitors of human JMJD2E histone demethylase | JMJD2E catalytic domain, FDH-coupled NADH fluorescence (FDH is formaldehyde dehydrogenase) | Potency, µM (series often up to 57.1 µM), usual class: inhibitors | 1.6% of 230,000 active; active = well fitted inhibition curve with a large enough effect, not every such curve was filed as active; inconclusive = small, poorly fitted or top-dose-only effect, or another doubt; inactive = no such curve, though single readings can be large or run the other way; note: nearly all actives have a fitted effect of over 50% in size
Of the large screens only hits and unclear results are named; the others gave an inactive call; ! = a repeat was not active. Only some compounds are listed: those with a hit (about 2% of all), similar ones and a draw of the others. Cut-off read from the data, not from the text of the source, unless noted: active = activity change below about -65%; inconclusive = mostly about -30% to -63%; inactive = weaker than that.

CCC(=O)NC(c1cccs1)c1cc([N+](=O)[O-])c2cccnc2c1O (stereo not given)	CtBP-E1A blk -83, Six1-Eya2 inh -85, KDM4E inh inconclusive
Cn1c(=O)c(NC(=O)c2ccccc2)c2n(c1=S)CCCCC2	none
CC1=NN(c2ccc(Cl)cc2)C(=O)C1C(c1cccc(O)c1)c1c(C)[nH]n(-c2ccc(Cl)cc2)c1=O (stereo not given)	KDM4E inh 3.2µM
O=C(NCc1ccccn1)C1CCN(S(=O)(=O)N2CCCCC2)CC1	none
CC(C)(C)OC(=O)[C@H](Cc1ccccc1)NC(=O)c1nc[nH]c1C(=O)NCc1ccccc1	KCNH2 3.1 inh -107.0
c1ccc(C[C@H]2CN=C(Nc3ccccc3)N2CCCC2CCCC2)cc1	KCNH2 3.1 inh -96, KCNH2 WT inh -93 (no result: CtBP-E1A blk, KDM4E inh)
O=C(NCCCN1CCOCC1)c1ccccc1N1C(=O)[C@@H]2Cc3c([nH]c4ccccc34)C(c3ccc(F)cc3)N2C1=O (stereo not given in full)	KCNH2 3.1 inh -82 (no result: KDM4E inh)
Cc1ccc(C)c(CN2CCC(CNC(=O)Nc3ccc(Br)cc3F)CC2)c1	KCNH2 3.1 inh -71 (no result: KDM4E inh)
Cc1ccc(S(=O)(=O)N2CCN(C(=O)COC(=O)Cc3c(F)cccc3Cl)CC2)c(C)c1	none (no result: KDM4E inh)
NNC(=O)c1ccc([N+](=O)[O-])c(CS(=O)(=O)c2ccc(Cl)cc2)c1	KCNH2 3.1 inh -98.9
O=C1NC(c2ccc(Br)cc2)Nc2sc3c(c21)CCC3 (stereo not given)	none
Oc1ccc(/C=N\Nc2cc(N3CCOCC3)nc(N3CCOCC3)n2)c(O)c1	Six1-Eya2 inh inconclusive, KDM4E inh 14µM
Oc1c(Cl)cc(Cl)cc1/C=N/NC(=S)NC1CC2C=CC1C2 (stereo not given)	CtBP-E1A blk -82.3, Six1-Eya2 inh inconclusive, KDM4E inh inconclusive
CC(C)c1ccc(NC(=O)c2cc(S(=O)(=O)NCC3COc4ccccc4O3)ccc2F)cc1 (stereo not given)	KCNH2 3.1 inh -72
COc1ccc(C(=O)Oc2cc(C(=S)N3CCOCC3)ccc2OC)cc1	KCNH2 3.1 inh -161, KCNH2 WT inh -140 (no result: KDM4E inh)
FC(F)(F)c1cccnc1-n1cncn1	none (no result: CtBP-E1A blk)
O=C(NC1CCCC1)C(c1ccccc1)N(Cc1ccco1)C(=O)Cc1cccs1 (stereo not given)	none
COc1ccc([C@@H]2Sc3cc(OC)ccc3N(CCN(C(C)C)C(C)C)C(=O)[C@H]2OC(C)=O)cc1	KCNH2 3.1 inh -100, KCNH2 WT inh -90
O=C(O)c1ccc(-c2nc(-c3ccc(Cl)c(Cl)c3)cs2)cc1	KDM4E inh inconclusive (no result: CtBP-E1A blk)
CC1(OC(=O)c2ccc(Cl)nc2)C(=O)C=C2C=C(C3CC3)OC=C2C1=O (stereo not given)	none (no result: CtBP-E1A blk, KCNH2 3.1 inh, KCNH2 WT inh, Six1-Eya2 inh)
COc1ccc(CN2C(=S)NC(C)(C)CC2(C)O)cc1 (stereo not given)	KCNH2 WT inh -141.7
NC(=O)[C@@H]1CCCNc2c(I)cc([N+](=O)[O-])cc2C(=O)N[C@@H](CO)C(=O)N[C@@H](Cc2ccc(O)cc2)C(=O)N1	none
CCN1CCS/C1=C/C=C/C1=[N+](CC)CCS1	KDM4E inh 28µM
O=[N+]([O-])c1cc(CS(=O)(=O)Oc2ccc(Cl)cc2)c(O)c([N+](=O)[O-])c1	none (no result: KDM4E inh)
COc1ccc(/C=C(/C#N)C(=O)Nc2cccc(C)c2C)cc1C(=O)O	none
O=[N+]([O-])c1ccccc1NC(=S)N/N=C/c1ccc(O)c(O)c1	CtBP-E1A blk inconclusive, KDM4E inh 25µM
COc1ccc(C(=O)Nc2ncc(C)s2)cc1S(=O)(=O)N1CCCC1	none
CN1CCN(CC(=O)Nc2sc3c(c2C(=O)Nc2ccccc2)CCCC3)CC1	KCNH2 3.1 inh -95, KCNH2 WT inh -92 (no result: KDM4E inh)
CCN(CC)CC(=O)N1c2ccccc2Sc2ccccc21	none (no result: KDM4E inh)
Cc1ccc(C(=O)O)cc1NS(=O)(=O)c1ccc2ccccc2c1	none (no result: KDM4E inh)
Nc1cc(OC(=O)c2cccs2)nn1S(=O)(=O)c1ccc(F)cc1	KCNH2 3.1 inh -212.4, Six1-Eya2 inh inconclusive
CCCCCCCCCCOC(=O)Cn1c(COc2ccc(OC)cc2)[n+](C)c2ccccc21	KCNH2 3.1 inh -93!, KCNH2 WT inh -116! (no result: KDM4E inh)
COc1cc2c(cc1OC)C(c1ccc(Br)cc1)CC(=O)N2 (stereo not given)	KCNH2 WT inh -126 (no result: KDM4E inh)
CC[N+](CC)(CC)CCOc1ccc(/C=C/c2ccccc2)cc1	none (no result: KDM4E inh)
COc1ccccc1NS(=O)(=O)c1cc(NC(=O)c2cccs2)ccc1N1CCCC1	KDM4E inh inconclusive
CCN1/C(=C\C(=S)Nc2ccccc2)Sc2ccccc21	Six1-Eya2 inh inconclusive
CCCC(=O)NC(c1cccs1)c1cc([N+](=O)[O-])c2cccnc2c1O (stereo not given)	CtBP-E1A blk -85, Six1-Eya2 inh -90, KDM4E inh 10µM
O=C(COC(=O)CSc1ccc(F)cc1)NCC1CCCCC1	none (no result: KDM4E inh)
Cc1cc2c(c(=O)n1CCc1ccccc1)C(C(C)C)C(C#N)=C(N)O2 (stereo not given)	none
CN(Cc1ccccc1)S(=O)(=O)c1ccc2[nH]c(=O)oc2c1	none (no result: KDM4E inh)
CCOc1ccc(N=C/C=C/c2ccccc2)c(O)c1	KDM4E inh 10µM (no result: CtBP-E1A blk)
COc1ccc(/C=N/Nc2cc(C)nc3c(C)cccc23)cc1	none (no result: KDM4E inh)
Cc1n[nH]c(=S)n(/N=C/c2cccs2)c1=O	CtBP-E1A blk -72.0, Six1-Eya2 inh inconclusive
O=C(Oc1ccc(C(=S)N2CCOCC2)cc1)c1ccc(Br)cc1	Six1-Eya2 inh -89
CC(C)NC(=O)CC1(C(=O)NCc2ccc(Cl)cc2)CCCC1	none (no result: KDM4E inh)
NC(=O)C(=CNc1nc(-c2ccc(Cl)c(Cl)c2)cs1)C(N)=O	KDM4E inh 7.9µM (no result: CtBP-E1A blk, KCNH2 3.1 inh, KCNH2 WT inh, Six1-Eya2 inh)
CCN1CCS/C1=C\C=C\C1=[N+](CC)CCS1	none (no result: KDM4E inh)
O=C(Nc1nc(-c2ccccn2)cs1)C1CC(=O)N(c2ccc3c(c2)OCCO3)C1 (stereo not given)	Six1-Eya2 inh -86.2
Nc1ccc(S(N)(=O)=O)cc1N	CtBP-E1A blk inconclusive, Six1-Eya2 inh inconclusive, KDM4E inh 7.9µM
COc1ccc(-n2c(C)cc(C(=O)CN3CCCCC3)c2C)cc1	none (no result: CtBP-E1A blk, KCNH2 WT inh)
Cc1ccccc1C(=O)NNC(=S)NC(=O)c1ccccc1	none
Cc1cc2c(NC(=O)Nc3ccccc3)cccc2nn1	CtBP-E1A blk inconclusive, Six1-Eya2 inh inconclusive, KDM4E inh inconclusive
COc1c(OC(C)=O)ccc(/C=C/c2ccc3ccccc3n2)c1[N+](=O)[O-]	CtBP-E1A blk inconclusive, KCNH2 3.1 inh -77.0
CC(C)C[C@@H](CNCC(=O)[C@H](Cc1ccccc1)NC(=O)c1[nH]cnc1C(=O)N[C@@H](C)CN)NC(=O)c1nc[nH]c1C(=O)N[C@@H](C)C(=O)O	none (no result: KDM4E inh)
CCN1CCN(c2nc(-c3ccccc3)nc3ccccc23)CC1	none
C/C(=C(/NC(=O)c1ccccc1)C(=O)O)c1ccco1	none
COc1cc(CNCCc2c[nH]c3ccccc23)ccc1OCc1ccccc1F	KCNH2 3.1 inh -78.8, Six1-Eya2 inh inconclusive
COc1cccc(C2C=C(c3ccc(Br)s3)Nc3ncnn32)c1OC (stereo not given)	KDM4E inh inconclusive
Cc1c(NC(=S)N/N=C/C=C/c2ccc([N+](=O)[O-])cc2)c(=O)n(-c2ccccc2)n1C	none
O=C(Nc1nc(-c2ccccn2)cs1)c1ccc(Br)s1	CtBP-E1A blk -70.6, Six1-Eya2 inh inconclusive, KDM4E inh inconclusive
